Compound activity: PubChem, National Center for Advancing Translational Sciences (NCATS)
This is a sample that favours compounds with a hit; in the whole collection about 18% have one here.
IL-1B inflam inh – qHTS for Inhibitors of Inflammasome Signaling: IL-1-beta AlphaLISA Primary Screen. 360,000 tested, 4.7% active. THP-1 LPS/ATP IL-1B secretion, AlphaLISA, 16 h; hits give low values. activity change, % at 57.5 µM; in the data active = activity change below about -50%; inconclusive = mostly about -30% to -49%; also: % is scaled to controls: 0 for no effect and ±100 for the full control effect
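Secreted IL-1B measured by AlphaLISA bead assay after 16 h compound exposure of THP-1 cells; compounds (final up to 57.5 uM) added 1 h before LPS (250 ng/mL) and ATP (1.25 mM) stimulation; lower signal means less secretion.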
DT40 TDP1 CPT – qHTS for Inhibitors of human tyrosyl-DNA phosphodiesterase 1 (TDP1): qHTS in cells in presence of CPT. chicken DT40 Tdp1-/-;hTDP1 cells + 20 nM CPT, ATP luminescence, 48 h. Potency, µM (series often up to 46.2 µM), for the others: at the highest dose activity change, negative = growth inhibition, usual class: inhibitors. 420,000 tested, 12% active; also: potency is read from the fitted curve at half-maximal effect; % is scaled to controls: 0 for no effect and ±100 for the full control effect; nearly all actives have a fitted effect of over 55% in size
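Chicken DT40 Tdp1-/- cells stably complemented with human TDP1 were seeded at 400 cells/well in medium containing 20 nM camptothecin, exposed to pin-transferred compounds, and grown at 37 °C for at least 48 hr. Viability was read as ATP luminescence.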
HepG2 viability – qHTS for Inhibitors of TGF-b: Cytotox Counterscreen; HepG2 CAGA-GFP viability, ATP luminescence, 18 h; Potency, µM (titrated, usually from 46.1 µM), for inactives: top-dose activity change, negative = cytotoxicity, hits mostly cytotoxic; 410,000 tested, 0.76% active; also: potency is read from the fitted curve at half-maximal effect
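CellTiter-Glo luminescence gave cytotoxicity after 18 hours at 37 degrees C. The cells were HepG2 CAGA-GFP in 1% FBS DMEM, stimulated with 500 pg/mL TGF-beta after compound addition. %Activity was normalised to no-cell wells (complete cell-killing) and DMSO (no toxicity), and curves were fitted and classified.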
TGFb SMAD3 inh – qHTS for Inhibitors of TGF-b. HepG2 CAGA-GFP TGF-b/SMAD3 reporter, GFP fluorescence, 18 h; TGF-beta stimulated, 500 pg/mL final. Potency, µM (titrated, usually from 46.1 µM), inactives show at the highest dose activity, negative = inhibition, hits mostly inhibitors. 410,000 tested, 1.2% active; also: potency is read from the fitted curve at half-maximal effect; % is scaled to controls: 0 for no effect and ±100 for the full control effect; nearly all actives have a fitted effect of over 65% in size
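HEPG2 CAGA-GFP reporter cells (1000/well, DMEM with 1% FBS) received compounds, then recombinant TGF-beta at 500 pg/mL final for 18 hours at 37 degrees C. Per-cell GFP summed per well was normalised to unstimulated and stimulated DMSO controls before curve fitting.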
TDP1 inh – qHTS Assay for Inhibitors of Tyrosyl-DNA Phosphodiesterase (TDP1). Tyrosyl-DNA phosphodiesterase 1 (Homo sapiens), Q9NUW8. recombinant TDP1, AlphaScreen DNA substrate cleavage. Potency, µM (titrated, usually from 130 µM), inactives show at the top dose activity change, negative = inhibition, most hits filed as inhibitors. 350,000 tested, 0.28% active. AID 485290, 2010; also: potency is read from the fitted curve at half-maximal effect; % is scaled to controls: 0 for no effect and ±100 for the full control effect; nearly all actives have a fitted effect of over 40% in size
Target sequence (Q9NUW8 whole entry, looked up): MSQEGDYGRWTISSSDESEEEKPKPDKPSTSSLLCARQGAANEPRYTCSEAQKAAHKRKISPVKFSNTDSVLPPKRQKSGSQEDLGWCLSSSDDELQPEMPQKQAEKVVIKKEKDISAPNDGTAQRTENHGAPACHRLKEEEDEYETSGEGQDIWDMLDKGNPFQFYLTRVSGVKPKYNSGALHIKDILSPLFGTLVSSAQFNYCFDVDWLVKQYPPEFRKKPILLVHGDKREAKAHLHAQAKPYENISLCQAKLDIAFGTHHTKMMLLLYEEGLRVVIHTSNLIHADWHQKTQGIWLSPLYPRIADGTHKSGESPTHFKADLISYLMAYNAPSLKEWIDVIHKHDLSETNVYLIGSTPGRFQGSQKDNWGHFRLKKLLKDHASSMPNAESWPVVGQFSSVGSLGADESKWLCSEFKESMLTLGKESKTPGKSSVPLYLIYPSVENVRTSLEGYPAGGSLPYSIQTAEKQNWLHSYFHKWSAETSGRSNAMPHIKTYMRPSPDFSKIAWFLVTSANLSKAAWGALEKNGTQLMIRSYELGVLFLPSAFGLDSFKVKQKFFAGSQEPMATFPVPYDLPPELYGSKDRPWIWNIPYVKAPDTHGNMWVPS
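AlphaScreen read-out: signal falls as enzyme removes the 3' tyrosine-FITC from a 5'-biotinylated DNA oligo (15 nM, 5 min, RT). Enzyme was E. coli-made recombinant Tdp1 at 1 nM, exposed to compound for 15 min beforehand; beads 10 ug/ml, 10 min.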
TDP1 cell noCPT – qHTS for Inhibitors of human tyrosyl-DNA phosphodiesterase 1 (TDP1): qHTS in cells in absence of CPT | Potency, µM (doses to about 46.2 µM), for inactives: at the highest dose activity change, negative = growth inhibition, most hits filed as inhibitors | AID 686978, 2013 | 420,000 tested, 15% active | DT40 Tdp1-/- hTDP1 cells, no CPT, ATP luminescence, 48 h; also: potency is read from the fitted curve at half-maximal effect; % is scaled to controls: 0 for no effect and ±100 for the full control effect; nearly all actives have a fitted effect of over 55% in size
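A cellular qHTS used chicken DT40 cells lacking endogenous Tdp1 but carrying stably transfected human TDP1. Compounds were applied without camptothecin, and cell growth kinetics were judged by ATP-dependent luminescence after ≥48 hr.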
Active calls of the source: *; u = inconclusive; x = no result shown; [ ] = another dose, or the depositor's remark. Unless noted, calls follow the shape of the dose curve; as a rule, active = well fitted curve in the direction sought with a large enough effect; inconclusive = small, poorly fitted or top-dose-only effect, or another doubt; inactive = no such curve, though single readings can be large; an effect the other way counts as inactive or inconclusive.

SMILES	IL-1B inflam inh	DT40 TDP1 CPT	HepG2 viability	TGFb SMAD3 inh	TDP1 inh	TDP1 cell noCPT
O=C(Nc1ccc2c(c1)OCO2)c1cc(C2CCCCN2S(=O)(=O)c2ccccc2)on1 (stereo unspecified)	-25	16µM*	-40%	0%	x	u
CCN(CC)CCN(C(=O)CN1C(=O)CCC1=O)c1nc2cc3c(cc2s1)OCO3	-16	-16%	-1%	-2%	3%	-17%
COc1ccc(CCN2CC(C(=O)NCc3c(C)n[nH]c3C)CCC2=O)cc1 (stereo unspecified)	5	-1%	11%	14%	2%	0%
CC(=O)OC[C@@H]1CN(Cc2ccccc2)C[C@H](n2cnc3c(N4CCOCC4)ncnc32)O1	11	u	-23%	-7%	x	-22%
O=C(NCc1ccncc1)C1CCN(S(=O)(=O)Cc2ccccc2)CC1	-64*	-17%	-26%	-3%	0%	2%
COc1ccc(CNC(=O)CC(c2ccc(OC)cc2)N2Cc3ccccc3C2=O)cc1 (stereo unspecified)	x	u	-24%	24%	-5%	16µM*
O=C(NN1CCOCC1)c1cc(-c2ccc(Br)cc2)nc2ccccc12	-17	u	-23%	17%	2%	7.3µM*
Cc1ccc(C)c(N=Nc2ccc(O)c3ncccc23)c1	154	2.1µM*	-16%	1%	11%	2.1µM*
Cc1ccc(Cl)cc1N1CCN(C(=O)c2ccc3c(c2)N(Cc2ccccc2F)C(=O)c2ccccc2S3=O)CC1 (stereo unspecified)	x	u	1%	-33%	1%	u
CCOC(=O)c1c(S(=O)(=O)N2CCCC(C(=O)Nc3ccc(C)cn3)C2)c(C)n(C)c1C (stereo unspecified)	-1	u	5%	8%	6%	u
CCCCN(C(=O)c1ccc(N2CCCC2=O)cc1)c1c(N)n(CCC)c(=O)[nH]c1=O	-11	-15%	-9%	3%	2%	6.5µM*
O=C1NCCN1CCNS(=O)(=O)c1cc(C(F)(F)F)cc(C(F)(F)F)c1	25	-2%	2%	-1%	4%	11%
Cc1ccc(S(=O)(=O)n2cnc3cc([N+](=O)[O-])ccc32)cc1C	18	-13%	-20%	-16%	5%	-25%
O=c1[nH][nH]c2c1[C@@H](c1ccc(F)cc1)O[C@H](CCOCc1ccccc1)C2	23	1%	x	x	x	-18%
C=CCN(c1ccccc1)S(=O)(=O)c1ccc2c(c1)oc(=O)n2C	1	u	-12%	-6%	2%	-7%
O=[N+]([O-])c1ccc(CNc2cccc(F)c2)s1	-52*	5%	-30%	-13%	x	-28%
O=C(NCc1ccco1)c1ccc(-c2ccc(F)c(F)c2)c2ccoc12	-16	u	-7%	-24%	x	18µM*
N#Cc1ccc(CSc2nnc(-c3ccccc3)n2Cc2ccco2)cc1	-28	u	-6%	-1%	5%	29µM*
Cc1[nH]n2c(=O)cc(-c3ccc([N+](=O)[O-])cc3)nc2c1-c1ccccc1	37	12µM*	-56%	u	x	7.3µM*
Cc1cc(Cl)ccc1NC(=O)CN1C(=O)COc2ccc(S(=O)(=O)N3CCC(C)CC3)cc21	x	-16%	-2%	0%	5%	-8%
O=C(CN(c1ccccc1)S(=O)(=O)c1ccccc1)NCCSCc1ccco1	-5	-19%	-2%	0%	28µM*	-27%
CCCCCNC(=O)C(C1CC1)n1c(=O)c(-c2ccco2)nc2ccccc21 (stereo unspecified)	15	15µM*	x	x	x	13µM*
CCc1ccc2ncc3c(-c4ccc(F)cc4)nn(CC(=O)NCc4ccccc4)c3c2c1	x	-4%	6%	34%	5%	-5%
CCN(CC)CCN(C(=O)c1ccc([N+](=O)[O-])cc1)c1nc2c(OC)cccc2s1	14	-12%	-10%	2%	0%	u
Cc1ccc(N2CCN(C(=S)Nc3ccccc3)CC2)cc1	-8	-9%	-2%	-15%	5%	u
SMILES	IL-1B inflam inh	DT40 TDP1 CPT	HepG2 viability	TGFb SMAD3 inh	TDP1 inh	TDP1 cell noCPT
COc1ccc(S(=O)(=O)N2CCCCCC2)cc1NC(=O)c1c2c(nc3ccccc13)CCN(Cc1ccccc1)C2	-1	16µM*	23%	u	8%	u
Cc1[nH]c2ccccc2c1/C=N/NC(=O)c1cc(-c2ccncc2)nc2ccccc12	0	5.8µM*	-18%	-9%	9%	5.2µM*
CCCC(=O)Nc1cc2c3c(c1)CC(=O)N3CCC2	-17	-3%	0%	11%	1%	u
Brc1ccccc1OCCCOc1cccc2cccnc12	-10	u	-20%	-9%	x	u
CCC(CC)C(=O)Nc1nnc(S(=O)(=O)N2CCCc3ccccc32)s1	19	-14%	4%	-11%	x	-16%
CC1=C(C(=O)N2CCCC(C(=O)c3cccc4ccccc34)C2)OCCO1 (stereo unspecified)	u	u	-52%	-19%	-1%	16µM*
COC(=O)c1[nH]c2c(c1C)C(=O)CC(c1cccc(OC)c1)C2 (stereo unspecified)	5	1.5µM*	10%	-24%	x	1.3µM*
COC(=O)C[C@H]1C=C[C@@H](NC(=O)NC2CCCCC2)[C@@H](CO)O1	11	5%	x	x	x	-2%
Cc1ccc(NC(=O)c2nnn(-c3ccc4c(c3)OCCO4)c2N)cc1	-90*	u	-22%	u	1%	u
COc1ccc(C(=O)Nc2ncnc3nc[nH]c23)cc1	x	-5%	5%	-4%	x	-8%
Cc1ccc(-n2ncc3c(=O)n(CC(=O)NCc4ccco4)cnc32)cc1C	21	10µM*	-8%	-4%	5%	6.5µM*
Cc1ccc(CNC(=O)C2CCN(c3nn4c(=O)cc(C)nc4s3)CC2)cc1	-16	0%	-6%	7%	0%	23%
O=c1c2ccccc2nc(SCCN2CCCCC2)n1CCc1ccccc1	-60*	u	-4%	14%	3%	21µM*
C=CCNC(=O)COc1ccc(Oc2ccccc2)cc1	-28	15µM*	-8%	-9%	-6%	26µM*
CCOc1cc2[nH]c(=O)n(Cc3ccc(C(=O)N4CCN(c5cccc(Cl)c5)CC4)cc3)c(=O)c2cc1OCC	x	3.7µM*	-12%	-7%	0%	2.6µM*
Cc1cc(C(=O)CSc2n[nH]c(N)n2)c(C)n1-c1ccccc1	-8	u	-19%	6%	7%	-21%
